# Data: the supplement of paper PMC4466140
# Columns and labels:
# Assay in all cases: SPOT peptide array binding signal intensity (averaged, normalized) (arbitrary units (background-subtracted, floor 0; scale differs between SH3 domains)); higher = stronger binding of the SH3 domain to the peptide
# AgAbp1 = molecular target: AgAbp1
# Method in brief: (§1)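 Spot intensities were captured after detection with anti-GST antibody, an HRP-linked anti-mouse secondary and luminol, and quantified with Genespotter. The probes were GST-fused SH3 domains from four yeast species, produced in E. coli BL21(DE3), purified on glutathione Sepharose and incubated at 10 μg/ml overnight at 4°C on cellulose-bound synthetic 15-mer peptides with cysteines replaced by serines. Binding signal is the normalized, background-subtracted spot intensity averaged over replicates, and its arbitrary units differ between domains.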
# AgBbc1 = molecular target: AgBbc1
# Method in brief: as §1
# AgBem1-D1 = molecular target: AgBem1-D1
# Method in brief: as §1
# AgBzz1-D1 = molecular target: AgBzz1-D1
# Method in brief: as §1
# AgBzz1-D2 = molecular target: AgBzz1-D2
# Method in brief: as §1
# AgCyk3 = molecular target: AgCyk3
# Method in brief: as §1
# AgFus1 = molecular target: AgFus1
# Method in brief: as §1
# AgHof1 = molecular target: AgHof1
# Method in brief: as §1
# AgHse1 = molecular target: AgHse1
# Method in brief: as §1
# AgLsb1 = molecular target: AgLsb1
# Method in brief: as §1
# AgLsb4 = molecular target: AgLsb4
# Method in brief: as §1
# AgMyo5 = molecular target: AgMyo5
# Method in brief: as §1
# AgNbp2 = molecular target: AgNbp2
# Method in brief: as §1
# AgRvs167 = molecular target: AgRvs167
# Method in brief: as §1
# AgSho1 = molecular target: AgSho1
# Method in brief: as §1
# AgSla1-D1-D2 = molecular target: AgSla1-D1-D2
# Method in brief: as §1
# AgSla1-D3 = molecular target: AgSla1-D3
# Method in brief: as §1
# CaAbp1-D1 = molecular target: CaAbp1-D1
# Method in brief: as §1
# CaAbp1-D2 = molecular target: CaAbp1-D2
# Method in brief: as §1
# CaBbc1 = molecular target: CaBbc1
# Method in brief: as §1
# CaBem1-D1 = molecular target: CaBem1-D1
# Method in brief: as §1
# CaBzz1-D1 = molecular target: CaBzz1-D1
# Method in brief: as §1
# CaBzz1-D2 = molecular target: CaBzz1-D2
# Method in brief: as §1
# CaCyk3 = molecular target: CaCyk3
# Method in brief: as §1
# CaFus1 = molecular target: CaFus1
# Method in brief: as §1
# CaHof1 = molecular target: CaHof1
# Method in brief: as §1
# CaHse1 = molecular target: CaHse1
# Method in brief: as §1
# CaLsb1 = molecular target: CaLsb1
# Method in brief: as §1
# CaLsb4 = molecular target: CaLsb4
# Method in brief: as §1
# CaMyo5 = molecular target: CaMyo5
# Method in brief: as §1
# CaNbp2 = molecular target: CaNbp2
# Method in brief: as §1
# CaRvs167 = molecular target: CaRvs167
# Method in brief: as §1
# CaRvs167-3 = molecular target: CaRvs167-3
# Method in brief: as §1
# CaSho1 = molecular target: CaSho1
# Method in brief: as §1
# CaSla1-D1-D2 = molecular target: CaSla1-D1-D2
# Method in brief: as §1
# CaSla1-D3 = molecular target: CaSla1-D3
# Method in brief: as §1
# ScAbp1 = molecular target: ScAbp1
# Method in brief: as §1
# ScBbc1 = molecular target: ScBbc1
# Method in brief: as §1
# ScBem1-D1 = molecular target: ScBem1-D1
# Method in brief: as §1
# ScBzz1-D1 = molecular target: ScBzz1-D1
# Method in brief: as §1
# ScBzz1-D2 = molecular target: ScBzz1-D2
# Method in brief: as §1
# ScCyk3 = molecular target: ScCyk3
# Method in brief: as §1
# ScFus1 = molecular target: ScFus1
# Method in brief: as §1
# ScHof1 = molecular target: ScHof1
# Method in brief: as §1
# ScHse1 = molecular target: ScHse1
# Method in brief: as §1
# ScLsb1 = molecular target: ScLsb1
# Method in brief: as §1
# ScLsb2 = molecular target: ScLsb2
# Method in brief: as §1
# ScLsb3 = molecular target: ScLsb3
# Method in brief: as §1
# ScLsb4 = molecular target: ScLsb4
# Method in brief: as §1
# ScMyo3 = molecular target: ScMyo3
# Method in brief: as §1
# ScMyo5 = molecular target: ScMyo5
# Method in brief: as §1
# ScNbp2 = molecular target: ScNbp2
# Method in brief: as §1
# ScPex13 = molecular target: ScPex13
# Method in brief: as §1
# ScRvs167 = molecular target: ScRvs167
# Method in brief: as §1
# ScSho1 = molecular target: ScSho1
# Method in brief: as §1
# ScSla1-D1-D2 = molecular target: ScSla1-D1-D2
# Method in brief: as §1
# ScSla1-D3 = molecular target: ScSla1-D3
# Method in brief: as §1
# SpAbp1-D1 = molecular target: SpAbp1-D1
# Method in brief: as §1
# SpBbc1 = molecular target: SpBbc1
# Method in brief: as §1
# SpBzz1-D1 = molecular target: SpBzz1-D1
# Method in brief: as §1
# SpBzz1-D2 = molecular target: SpBzz1-D2
# Method in brief: as §1
# SpCyk3 = molecular target: SpCyk3
# Method in brief: as §1
# SpHof1 = molecular target: SpHof1
# Method in brief: as §1
# SpHof1-2 = molecular target: SpHof1-2
# Method in brief: as §1
# SpHof1-3 = molecular target: SpHof1-3
# Method in brief: as §1
# SpHse1 = molecular target: SpHse1
# Method in brief: as §1
# SpLsb1 = molecular target: SpLsb1
# Method in brief: as §1
# SpLsb4 = molecular target: SpLsb4
# Method in brief: as §1
# SpMyo1 = molecular target: SpMyo1
# Method in brief: as §1
# SpNbp2 = molecular target: SpNbp2
# Method in brief: as §1
# SpPex13 = molecular target: SpPex13
# Method in brief: as §1
# SpRvs167 = molecular target: SpRvs167
# Method in brief: as §1
# SpSla1-D1-D2 = molecular target: SpSla1-D1-D2
# Method in brief: as §1
# SpSla1-D3 = molecular target: SpSla1-D3
# Method in brief: as §1
binder,measurement,setting,value
PSPSSSPPPIPKTAN,SPOT peptide array binding signal intensity,AgAbp1,6.5
same,SPOT peptide array binding signal intensity,AgBbc1,2.5
same,SPOT peptide array binding signal intensity,AgBem1-D1,5
same,SPOT peptide array binding signal intensity,AgBzz1-D1,2
same,SPOT peptide array binding signal intensity,AgBzz1-D2,22.5
same,SPOT peptide array binding signal intensity,AgCyk3,1
same,SPOT peptide array binding signal intensity,AgFus1,0.5
same,SPOT peptide array binding signal intensity,AgHof1,≤ 0
same,SPOT peptide array binding signal intensity,AgHse1,27
same,SPOT peptide array binding signal intensity,AgLsb1,1
same,SPOT peptide array binding signal intensity,AgLsb4,≤ 0
same,SPOT peptide array binding signal intensity,AgMyo5,1760
same,SPOT peptide array binding signal intensity,AgNbp2,≤ 0
same,SPOT peptide array binding signal intensity,AgRvs167,2.33
same,SPOT peptide array binding signal intensity,AgSho1,2.5
same,SPOT peptide array binding signal intensity,AgSla1-D1-D2,2.5
same,SPOT peptide array binding signal intensity,AgSla1-D3,≤ 0
same,SPOT peptide array binding signal intensity,CaAbp1-D1,≤ 0
same,SPOT peptide array binding signal intensity,CaAbp1-D2,9
same,SPOT peptide array binding signal intensity,CaBbc1,1
same,SPOT peptide array binding signal intensity,CaBem1-D1,≤ 0
same,SPOT peptide array binding signal intensity,CaBzz1-D1,112
same,SPOT peptide array binding signal intensity,CaBzz1-D2,15
same,SPOT peptide array binding signal intensity,CaCyk3,1
same,SPOT peptide array binding signal intensity,CaFus1,31.5
same,SPOT peptide array binding signal intensity,CaHof1,≤ 0
same,SPOT peptide array binding signal intensity,CaHse1,≤ 0
same,SPOT peptide array binding signal intensity,CaLsb1,≤ 0
same,SPOT peptide array binding signal intensity,CaLsb4,4.5
same,SPOT peptide array binding signal intensity,CaMyo5,386
same,SPOT peptide array binding signal intensity,CaNbp2,15.5
same,SPOT peptide array binding signal intensity,CaRvs167,≤ 0
same,SPOT peptide array binding signal intensity,CaRvs167-3,3
same,SPOT peptide array binding signal intensity,CaSho1,5
same,SPOT peptide array binding signal intensity,CaSla1-D1-D2,8.5
same,SPOT peptide array binding signal intensity,CaSla1-D3,≤ 0
same,SPOT peptide array binding signal intensity,ScAbp1,9
same,SPOT peptide array binding signal intensity,ScBbc1,≤ 0
same,SPOT peptide array binding signal intensity,ScBem1-D1,≤ 0
same,SPOT peptide array binding signal intensity,ScBzz1-D1,4
same,SPOT peptide array binding signal intensity,ScBzz1-D2,20
same,SPOT peptide array binding signal intensity,ScCyk3,≤ 0
same,SPOT peptide array binding signal intensity,ScFus1,≤ 0
same,SPOT peptide array binding signal intensity,ScHof1,≤ 0
same,SPOT peptide array binding signal intensity,ScHse1,50
same,SPOT peptide array binding signal intensity,ScLsb1,1
same,SPOT peptide array binding signal intensity,ScLsb2,≤ 0
same,SPOT peptide array binding signal intensity,ScLsb3,24.5
same,SPOT peptide array binding signal intensity,ScLsb4,≤ 0
same,SPOT peptide array binding signal intensity,ScMyo3,2350
same,SPOT peptide array binding signal intensity,ScMyo5,1200
same,SPOT peptide array binding signal intensity,ScNbp2,6.5
same,SPOT peptide array binding signal intensity,ScPex13,≤ 0
same,SPOT peptide array binding signal intensity,ScRvs167,2
same,SPOT peptide array binding signal intensity,ScSho1,≤ 0
same,SPOT peptide array binding signal intensity,ScSla1-D1-D2,≤ 0
same,SPOT peptide array binding signal intensity,ScSla1-D3,22.8
same,SPOT peptide array binding signal intensity,SpAbp1-D1,8
same,SPOT peptide array binding signal intensity,SpBbc1,5
same,SPOT peptide array binding signal intensity,SpBzz1-D1,182
same,SPOT peptide array binding signal intensity,SpBzz1-D2,0.5
same,SPOT peptide array binding signal intensity,SpCyk3,1
same,SPOT peptide array binding signal intensity,SpHof1,≤ 0
same,SPOT peptide array binding signal intensity,SpHof1-2,≤ 0
same,SPOT peptide array binding signal intensity,SpHof1-3,0.5
same,SPOT peptide array binding signal intensity,SpHse1,2.5
same,SPOT peptide array binding signal intensity,SpLsb1,1.5
same,SPOT peptide array binding signal intensity,SpLsb4,≤ 0
same,SPOT peptide array binding signal intensity,SpMyo1,1570
same,SPOT peptide array binding signal intensity,SpNbp2,3
same,SPOT peptide array binding signal intensity,SpPex13,≤ 0
same,SPOT peptide array binding signal intensity,SpRvs167,1.17
same,SPOT peptide array binding signal intensity,SpSla1-D1-D2,2
same,SPOT peptide array binding signal intensity,SpSla1-D3,3
FVLRYYILIPHEQWD,SPOT peptide array binding signal intensity,AgAbp1,6
same,SPOT peptide array binding signal intensity,AgBbc1,≤ 0
same,SPOT peptide array binding signal intensity,AgBem1-D1,190
same,SPOT peptide array binding signal intensity,AgBzz1-D1,≤ 0
same,SPOT peptide array binding signal intensity,AgBzz1-D2,5.5
same,SPOT peptide array binding signal intensity,AgCyk3,13.5
same,SPOT peptide array binding signal intensity,AgFus1,1800
same,SPOT peptide array binding signal intensity,AgHof1,5
same,SPOT peptide array binding signal intensity,AgHse1,1200
same,SPOT peptide array binding signal intensity,AgLsb1,3
same,SPOT peptide array binding signal intensity,AgLsb4,334
same,SPOT peptide array binding signal intensity,AgMyo5,1
same,SPOT peptide array binding signal intensity,AgNbp2,82.5
same,SPOT peptide array binding signal intensity,AgRvs167,2.5
same,SPOT peptide array binding signal intensity,AgSho1,218
same,SPOT peptide array binding signal intensity,AgSla1-D1-D2,14.5
same,SPOT peptide array binding signal intensity,AgSla1-D3,2.75
same,SPOT peptide array binding signal intensity,CaAbp1-D1,30.5
same,SPOT peptide array binding signal intensity,CaAbp1-D2,78.5
same,SPOT peptide array binding signal intensity,CaBbc1,0.25
same,SPOT peptide array binding signal intensity,CaBem1-D1,≤ 0
same,SPOT peptide array binding signal intensity,CaBzz1-D1,63
same,SPOT peptide array binding signal intensity,CaBzz1-D2,36.8
same,SPOT peptide array binding signal intensity,CaCyk3,5
same,SPOT peptide array binding signal intensity,CaFus1,3930
same,SPOT peptide array binding signal intensity,CaHof1,0.75
same,SPOT peptide array binding signal intensity,CaHse1,174
same,SPOT peptide array binding signal intensity,CaLsb1,6.5
same,SPOT peptide array binding signal intensity,CaLsb4,31.5
same,SPOT peptide array binding signal intensity,CaMyo5,31.5
